An excerpt weighted towards active compounds, which were near 3.4% of everything screened.
Vif imaging – blocks HIV Vif function; AID 602346; HEK293T cells, Vif self-association by quenched fluorescence, imaging, 24 h; inhibition, % at 7.49 µM; actives 0.35% (n = 340,000); in the data active = inhibition above about 50%, passing the limit was not always enough; inconclusive = no clear call, values can overlap the other calls; inactive = below about 31%
HSF1 activator – increases HSF-1 driven luciferase reporter signal; NIH3T3-HGL HSF-1 luciferase reporter, MG132, 8 h; 100% = twice DMSO control signal; activation, % at 9 µM; actives 1.7% (n = 300,000); AID 504408;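 active = mean replicate activation of at least 50% with a set share of replicates each reaching 50%; inconclusive = only one of those two conditions met; inactive = mean below 50% and too few replicates reaching it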
esBAF inh – SWI/SNF esBAF complex inhibition | mouse ES cells, Bmi1-luciferase knock-in reporter, 24 h; 100% = twice the neutral-well signal | reporter increase, % at 12.5 µM | actives 2% (n = 350,000) | AID 602393; in the data active = activation above about 40%; inconclusive = no clear call, values can overlap the other calls;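 note: a rise in the Bmi1 reporter signal indicates esBAF inhibition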
HSF1 inh – HSF1 inhibition; NIH3T3-HGL HSE-luciferase, MG132-induced, luminescence 8 h; active compounds read low; activity change, negative = inhibition, % at 7.5 µM (by protocol); actives 0.77% (n = 300,000); AID 2098;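 active = more than half of replicate wells show activity change below -50%, luminescence cut by over half; inconclusive = some wells, but at most half, below -50%; inactive = no replicate well below -50%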;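 note: luciferase reports HSF-1 transcriptional activity via heat shock element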
Of the large screens only hits and unclear results are named; the others gave an inactive call.

CN1C(=O)c2cc(NC(=O)c3ccc(Cl)cc3)ccc2OC[C@@H]2O[C@H](CC(=O)NCc3cccc(F)c3)CC[C@H]21	none (no result: Vif imaging, HSF1 activator, HSF1 inh)
COc1ccc2cc3cc(C(=O)N4CC(C)CC(C)C4)oc3nc2c1 (centres undefined)	esBAF inh 58
COc1ccc(OCC(=O)Nc2ccc3c(c2)nc(CCN2CCN(C)CC2)n3C)cc1	HSF1 activator 53
O=C(CSc1ncn(-c2ccccc2)n1)N1CCc2ccccc21	none (no result: Vif imaging, HSF1 activator, HSF1 inh)
CC(=N/O)/C(C)=N\NC(=O)c1ccccn1	HSF1 inh -66
CCC(=O)Nc1ccc2c(c1)C(=O)N(C)[C@H]1CC[C@H](CC(=O)N[C@H](C)c3ccccc3)O[C@H]1CO2	none (no result: Vif imaging, HSF1 activator, HSF1 inh)
Cc1cccc2sc(NC(=O)c3ccc(Cl)s3)nc12	esBAF inh inconclusive
COc1ccc(S(=O)(=O)N(C)C[C@H]2OCCCC[C@H](C)Oc3ccc(NC(=O)c4ccncc4)cc3C(=O)N([C@H](C)CO)C[C@H]2C)cc1	none (no result: Vif imaging, HSF1 activator, HSF1 inh)
C[C@@H]1CN([C@@H](C)CO)C(=O)c2cc(C#CCN(C)C)cnc2O[C@H]1CN(C)Cc1cccc(C(=O)O)c1	none (no result: Vif imaging, HSF1 activator, HSF1 inh)
C[C@H]1CN([C@@H](C)CO)C(=O)Cc2cc(NS(C)(=O)=O)ccc2O[C@H]1CN(C)Cc1ccc(C(=O)O)cc1	none (no result: Vif imaging, HSF1 activator, HSF1 inh)
N#C/C(=C\c1ccc(N2CCOCC2)o1)C(=O)NCC1CCCO1 (centres undefined)	Vif imaging 111
COc1ccc(C(=O)Nc2ccc3c(c2)nc(CN2CCCC2)n3C)cc1	esBAF inh inconclusive, HSF1 inh -86
COc1cccc(OCc2cc(C(=O)N(C)Cc3nc(C)cs3)no2)c1	esBAF inh 78
CCCCn1c(SCC(=O)NCc2ccco2)nc2c(sc3ccccc32)c1=O	HSF1 inh -65
O=c1c2ccccc2sc2ccc(C#CC3(O)CCCCC3)cc12	HSF1 inh -92.3
COc1ccc(/C=N/NC(=O)c2ccc3c(c2)OCO3)cc1	none
Cc1cccc(NC(=O)CSc2nnc(-c3ccco3)c(-c3ccco3)n2)c1C	HSF1 activator 89 (no result: esBAF inh)
CCOC(=O)c1c(NC(=O)COC(=O)c2ccccn2)sc(C(=O)N(C)C)c1C	none
N#Cc1ccccc1OCCN1C(=O)c2ccccc2C1=O	esBAF inh 56.3
C[C@H]1CN([C@@H](C)CO)C(=O)Cc2cc(NC(=O)CCC(F)(F)F)ccc2O[C@@H]1CN(C)CC1CC1	none (no result: Vif imaging, HSF1 activator, HSF1 inh)
Cc1ccc(Oc2cc(-n3nc(C)cc3C)ncn2)cc1	esBAF inh 48
CCOc1ccc(NC(=O)C2CC3CCC2C3)cc1 (centres undefined)	none (no result: esBAF inh)
Cc1csc(SCC(=O)Nc2nc3ccccc3s2)n1	esBAF inh 47
CC1CC2(CCCCC2)Nc2ccc3ccccc3c21 (centres undefined)	HSF1 activator 58
O=C(OCC(=O)N1CCCCCC1)c1ccccc1Br	esBAF inh 54 (no result: HSF1 activator, HSF1 inh)
CN1[C@@H]2c3ccc(-c4ccccc4F)c(=O)n3C[C@@H]2[C@@H](CO)[C@@H]1C(=O)NCc1ccncc1	none (no result: Vif imaging, HSF1 activator, HSF1 inh)
O=C(O)Cc1sc(N/N=C\c2ccccc2)nc1-c1ccccc1	HSF1 activator 60 (no result: esBAF inh)
CC(C)COc1ccc(C(=O)Nc2ncn[nH]2)cc1	esBAF inh 45
CNC(=O)C[C@H]1CC[C@H]2[C@@H](COc3ccc(NC(=O)Nc4cccc(C#N)c4)cc3C(=O)N2C)O1	none (no result: Vif imaging, HSF1 activator, HSF1 inh)
COc1ccc(Cc2c(-c3ccccc3)nc3ccc(Cl)cn23)c(C)c1	none (no result: Vif imaging, HSF1 activator, HSF1 inh)
COc1cccc(C(=O)N2C[C@H]3[C@@H](c4ccccc42)[C@H](CO)N3C(=O)c2ccccc2)c1	none (no result: Vif imaging, HSF1 activator, HSF1 inh)
CCCCNC(=O)CNC(=S)N(Cc1ccccc1)Cc1cccs1	HSF1 inh -71 (no result: esBAF inh)
O=C(Nc1ccccc1)c1cc(C2CCCN(C(=O)c3cccs3)C2)on1 (centres undefined)	esBAF inh 56 (no result: HSF1 activator, HSF1 inh)
CCc1nnc(NC(=O)c2nc(S(=O)(=O)Cc3cccc(C)c3)ncc2Cl)s1	HSF1 inh -65
CC(=O)Nc1ccc2ccccc2c1	none
CCN(CC)C(=O)C1CCCN(c2ccc([N+](=O)[O-])cc2/C=N/NC(=O)c2ccccc2)C1 (centres undefined)	none (no result: esBAF inh)
COc1cc(C(=O)NCc2nnc(SCC(=O)Nc3c(C)cc(C)cc3C)o2)cc(OC)c1OC	none
CN(C(=O)c1ccco1)c1nc(-c2ccc(Cl)cc2)cs1	none
Cc1ccc(S(=O)(=O)N[C@@H]2CC[C@H](CCNC(=O)C3CCCC3)O[C@H]2CO)cc1	none (no result: Vif imaging, HSF1 activator, HSF1 inh)
CCOC(=O)c1cc2c(=O)n3cccc(C)c3nc2n(CCOC)c1=NC(C)=O	HSF1 inh -62.8 (no result: esBAF inh)
CCCCCn1c(Sc2nc3ccccc3s2)nc2c1c(=O)[nH]c(=O)n2C	HSF1 activator 58
C[C@H](CO)N1C[C@H](C)[C@@H](CN(C)S(C)(=O)=O)Oc2ccc(NC(=O)Nc3ccc(C(F)(F)F)cc3)cc2CC1=O	none (no result: Vif imaging, HSF1 activator, HSF1 inh)
O=C(CCCc1ccccc1)c1ccccc1	none
Cn1c(CNc2ccccc2)nc2ccccc21	esBAF inh 66.0 (no result: Vif imaging)
Cc1cccnc1NCc1ccc(O)c2ncccc12	none
Cc1ccc(C)c2[nH]c(=O)c(CN(Cc3ccco3)C(=S)NCC3CCCO3)cc12 (centres undefined)	HSF1 activator 77 (no result: esBAF inh)
O=C(Nc1ccccn1)c1c(O)c2cccc3c2n(c1=O)CCC3	esBAF inh 64
O=C(Nc1ccccc1)C1=C[C@@H](C2CC2)C[C@@H](OCCCCO)O1	esBAF inh 66.9
C[C@H](CO)N1C[C@H](C)[C@@H](CN(C)C(=O)c2ccccc2)OCCCC[C@H](C)Oc2ccc(NC(=O)Nc3cccc4ccccc34)cc2C1=O	none (no result: Vif imaging, HSF1 activator, HSF1 inh)
COc1cccc(N2CCN(C(=O)c3ccc4nc(N5CCC(C)CC5)sc4c3)CC2)c1	none (no result: Vif imaging, esBAF inh)
Cc1cc(C)cc(C(=O)Nc2nc3ccccc3[nH]2)c1	esBAF inh 80
O=C(NCc1cccnc1)C(=O)NCC(c1ccco1)N1CCN(c2ccccc2)CC1 (centres undefined)	HSF1 activator 80
CO[C@@H]1CN(C)C(=O)c2cc(NS(=O)(=O)c3ccccc3C)ccc2OC[C@@H](C)N(C)C[C@H]1C	none (no result: Vif imaging, HSF1 activator, HSF1 inh)
Cc1ccsc1C(=O)OCC(=O)NC1CCCCC1	esBAF inh 63 (no result: HSF1 activator, HSF1 inh)
Cc1cc(C)n(-c2cc(-n3nc(C)cc3C)ncn2)n1	none
O=S(=O)(c1ccc(F)cc1)c1nc(-c2ccccc2F)oc1N1CCCCC1	none (no result: esBAF inh)
O=C(c1ccc2oc(CCCc3ccccc3)nc2c1)N1CCCC1	HSF1 activator 86.8, esBAF inh 70.9
O=C(COc1cc(F)ccc1[N+](=O)[O-])Nc1ccc2c(c1)OCO2	esBAF inh 57.3 (no result: HSF1 activator, HSF1 inh)
COc1ccc(C(=O)NNC(=S)NC(=O)c2cccs2)cc1	HSF1 inh -74.4 (no result: esBAF inh)
Oc1ccc(-c2cnc(-c3ccc(O)cc3)nc2)cc1	HSF1 activator 66.6
COc1cccc(NC(=O)c2nnn(CC(=O)Nc3cc(C)cc(C)c3)c2N)c1	none
c1ccc2nc(-c3ccc(N4CCOCC4)cc3)ccc2c1	none
